The list is not random: actives were taken first. Their share in the collection is about 10%.
G9a inh – blocks human histone lysine methyltransferase G9a | Q96KQ7 | G9a H3K9 monomethylation, AlphaScreen, 2 h | Potency, µM (titrated, usually from 102 µM), hits mostly inhibitors | actives 8.8% (n = 350,000); further: nearly all actives have a fitted effect of over 75% in size
Target sequence (Q96KQ7 913-1193 limits assumed): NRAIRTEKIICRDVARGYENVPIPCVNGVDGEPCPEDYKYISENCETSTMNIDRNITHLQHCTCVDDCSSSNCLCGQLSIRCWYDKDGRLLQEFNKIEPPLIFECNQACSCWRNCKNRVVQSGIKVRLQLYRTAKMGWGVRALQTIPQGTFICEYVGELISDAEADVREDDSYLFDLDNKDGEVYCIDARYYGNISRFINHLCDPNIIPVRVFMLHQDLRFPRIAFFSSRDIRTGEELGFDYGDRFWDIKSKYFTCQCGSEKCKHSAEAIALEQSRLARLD
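Compounds were preincubated with 20 nM G9a for 15 min, after which biotinylated H3K9 peptide (500 nM) and SAM (20 uM) started a 2 h room-temperature reaction. Monomethylated product was quantified by antibody-based AlphaScreen chemiluminescence.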
JMJD2A Tudor inh – blocks the human JMJD2A Tudor domain | O75164 | Potency, µM (top dose mostly 114 µM), actives largely listed as inhibitors | AID 504339 | actives 4.4% (n = 390,000) | AlphaScreen JMJD2A-Tudor / H3K4me3 peptide binding; further: nearly all actives have a fitted effect of over 50% in size
CtBP-E1A inh – CtBP/E1A binding inhibition; activity change, % (no concentration beside the values); AID 651724; AlphaScreen GST-E1A/His-CtBP binding, 1536-well; active compounds read low; actives 0.49% (n = 340,000); in the data active means activity change below about -65%; inconclusive means mostly about -30% to -63%
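GST-E1A and His-tagged CtBP (125 nM each as 5X stock) were preincubated with pin-transferred compound for 2 h at 37 °C in the dark, then glutathione donor and nickel acceptor beads were added for 1 h before AlphaScreen reading.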
Six1-Eya2 blk – Six1/Eya2 interaction inhibition | activity change, % (concentration not given with the values) | actives 0.56% (n = 360,000) | AlphaScreen GST-Six1/His-Eya2 binding, biochemical; active compounds read low; in the data active means activity change below about -65%; inconclusive means mostly about -30% to -63%
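Compounds are tested against tagged Six1 and Eya2 proteins bridged by glutathione donor and nickel acceptor beads; after a one-hour incubation at 37 °C without light, AlphaScreen emission is recorded.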
BAZ2B inh – BAZ2B (human) inhibition; actives 4.4% (n = 360,000); AID 504333; Potency, µM (doses to about 114 µM), usual class: inhibitors; AlphaScreen BAZ2B-H3K14Ac peptide displacement; further: nearly all actives have a fitted effect of over 60% in size
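AlphaScreen luminescence quantifies BAZ2B engagement of H3K14Ac peptide; the protein and biotinylated peptide are both at 50 nM final, buffer PBS pH 7.4 with 0.01% Tween-20, all steps at room temperature.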
HP1b chromo inh – HP1-beta chromodomain-methylated histone interaction inhibition; AlphaScreen HP1-beta / biotin-H3K9me3 peptide binding; P83916; Potency, µM (series often up to 114 µM), most hits filed as inhibitors; actives 0.56% (n = 390,000); further: nearly all actives have a fitted effect of over 70% in size
Target sequence (P83916 whole entry, looked up): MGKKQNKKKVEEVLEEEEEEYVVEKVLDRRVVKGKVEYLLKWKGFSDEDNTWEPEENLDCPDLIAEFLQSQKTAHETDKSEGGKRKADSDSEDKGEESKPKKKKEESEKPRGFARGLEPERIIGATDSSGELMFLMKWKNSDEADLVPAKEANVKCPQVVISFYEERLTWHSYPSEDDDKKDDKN
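Compound inhibition of the preformed complex between 50 nM HP1-beta and 50 nM biotinylated H3K9me3 peptide was read by AlphaScreen. Buffer was PBS pH 7.4 with 0.01% Tween-20. Incubations ran 30 min at room temperature, with 10 ug/mL donor/acceptor beads.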
Each line names hits and unclear results; the compound was inactive in the other large screens; ! = not active in a repeat. Unless noted, the call rests on the fitted dose curve; in most records, active means well fitted inhibition curve with a large enough effect; inconclusive means small, poorly fitted or top-dose-only effect; inactive means no such curve, though single readings can be large or run the other way.

C/C(=N\NC(=O)c1c(C)nc2ccccn12)c1ccco1	none
NC(=O)c1ccsc1NC(=O)c1ccc2c(c1)CCCC2	none
O=C(CNc1cc(S(=O)(=O)N2CCOCC2)ccc1NCC1CCCO1)Nc1ccc(C(F)(F)F)cc1 (centres undefined)	JMJD2A Tudor inh inconclusive
CC(OC(=O)CCCN=C1NS(=O)(=O)c2ccccc21)C(=O)N(C)c1ccccc1 (centres undefined)	G9a inh 40µM
COc1ccccc1CNC(=O)CS(=O)Cc1nc(-c2ccccc2C)oc1C (centres undefined)	G9a inh 79µM
COc1ccc(OC)c(C2C(C(=O)c3cccs3)=C(O)C(=O)N2CCN(C)C)c1 (centres undefined)	G9a inh 50µM
c1cnc(N2CCN(c3cnccn3)CC2)nc1	none
COc1ccc(N2CCN(C3(c4ccccc4)C(=O)c4ccccc4C3=O)CC2)cc1	G9a inh 8.9µM, JMJD2A Tudor inh 8.9µM, BAZ2B inh 7.1µM, HP1b chromo inh 13µM (no result: CtBP-E1A inh, Six1-Eya2 blk)
Cc1ccc(NC(=S)NC(=O)c2sc3ccccc3c2Cl)c(C(=O)O)c1	G9a inh 45µM, BAZ2B inh 50µM (no result: JMJD2A Tudor inh, CtBP-E1A inh, Six1-Eya2 blk, HP1b chromo inh)
COCCCNC(=O)CCC(=O)NNc1nc2ccccc2c2nc(-c3ccccc3)nn12	none
CCOC(=O)CNC(=O)c1cc2c(=O)oc3ccccc3c2s1	none (no result: CtBP-E1A inh, Six1-Eya2 blk)
O=C1C(=O)N(Cc2cccnc2)C(c2cccc(F)c2)/C1=C(/O)c1ccc2c(c1)OCO2 (centres undefined)	G9a inh inconclusive
CCS(=O)(=O)NCc1cn2c(C)csc2n1	none
O=C(O)CCCn1cc(NC(=O)COc2ccccc2F)cn1	JMJD2A Tudor inh 79µM!
CC12CCC(C[N+](C)(C)C1)C2(C)C (centres undefined)	G9a inh inconclusive, JMJD2A Tudor inh 22µM
Cc1nc2cccc(C(=O)Oc3ccc([N+](=O)[O-])cc3)c2o1	Six1-Eya2 blk -82
CCCS(=O)(=O)N1CCN(CCCc2ccccc2)CC1	G9a inh 10µM, JMJD2A Tudor inh 5.62µM, BAZ2B inh 79.4µM, HP1b chromo inh inconclusive
CCN(CC)C(=O)C1CCCN(C/C(C)=C/c2ccccc2)C1 (centres undefined)	G9a inh 16µM, JMJD2A Tudor inh 1.6µM, BAZ2B inh 50µM, HP1b chromo inh inconclusive
O=C(CCc1nc2ccccc2s1)Nc1cccnc1	G9a inh 40µM, BAZ2B inh inconclusive
CCCn1c(SC2C(=O)CC(C)(C)CC2=O)nc2c1c(=O)n(C)c(=O)n2C	G9a inh 56µM, BAZ2B inh inconclusive
O=C(O)c1ccc2c3n(nc2c1)-c1ccc(Cl)cc1CO3	G9a inh 50.1µM, BAZ2B inh inconclusive
CCCc1nc2ccc(C)cn2c1Cc1ccccc1C(F)(F)F	none (no result: G9a inh, JMJD2A Tudor inh, BAZ2B inh, HP1b chromo inh)
Cc1ccc(C(c2sc3ncnn3c2O)N2CCC(C)CC2)cc1 (centres undefined)	none
CC(C)(C)c1ccc(S(=O)(=O)NC(=O)C2(C)CCN2C(=O)Cc2ccc(-c3ccccc3)cc2)cc1 (centres undefined)	none (no result: G9a inh, JMJD2A Tudor inh, BAZ2B inh, HP1b chromo inh)
C=CCNc1oc(-c2ccc(OC)cc2)nc1C#N	G9a inh 56.2µM
Cn1c(SCC(=O)c2ccc(O)c(O)c2)nnc1-c1cccs1	JMJD2A Tudor inh 25µM, BAZ2B inh 50µM (no result: G9a inh)
CN(CCOc1ccc(Cl)cc1)C(=O)CNS(=O)(=O)c1ccc(N(C)C)c([N+](=O)[O-])c1	G9a inh 39.8µM, JMJD2A Tudor inh inconclusive, BAZ2B inh inconclusive
Cc1ccc(NC(=O)CSCC(=O)OC(C)C(=O)Nc2ccc(S(N)(=O)=O)cc2)c(C)c1 (centres undefined)	none
COc1ccc(CN2CCNC(=O)C2CC(=O)NCc2cnn(C)c2)cc1OC (centres undefined)	G9a inh 50.1µM (no result: CtBP-E1A inh)
CCOC(=O)/C(=C/c1ccc(OC(=O)c2ccncc2)cc1)C(C)=O	G9a inh 22µM
Cc1ccccc1C(=O)NNC(=O)/C=C\C(=O)O	G9a inh 4.47µM, JMJD2A Tudor inh 50.1µM
Cc1csc(NC(=O)CSc2nncn2C)n1	none
Cc1ccc(C([O-])=C(C(=S)NCc2ccccc2)[n+]2cccc(CO)c2)cc1[N+](=O)[O-]	JMJD2A Tudor inh inconclusive (no result: G9a inh, BAZ2B inh)
CCOc1cc(N2CCOCC2)c(OCC)cc1NC(=O)Cc1ccc(OC)c(OC)c1	G9a inh 50µM, JMJD2A Tudor inh inconclusive, BAZ2B inh inconclusive
CN(Cc1ccccc1)C(=O)C1CCN(S(=O)(=O)c2ccc3nc4c(c(C(=O)O)c3c2)CCCC4)CC1	G9a inh inconclusive, Six1-Eya2 blk inconclusive, BAZ2B inh 50µM (no result: CtBP-E1A inh)
CCOC(=O)CCC(=O)Nc1cc(S(=O)(=O)N2CCOCC2)ccc1N1CCCCC1	none
O=C(Nc1ccccc1)c1cccc(N2CCCS2(=O)=O)c1	none (no result: CtBP-E1A inh, Six1-Eya2 blk)
O=C(NN1CCOCC1)c1ccc(Cl)c(Cl)c1	none (no result: G9a inh)
O=C(CCN=C1NS(=O)(=O)c2ccccc21)OCC(=O)c1ccccc1Cl	G9a inh 56µM
COc1cc(O)c(C(CC(=O)N2CCCC(C)C2)c2ccc3c(c2)OCO3)c(OC)c1 (centres undefined)	none
CCN(C(=O)C=Cc1ccco1)c1ccccc1	none (no result: G9a inh, BAZ2B inh)
C/C(N)=C(/C#N)C(=O)COC(=O)[C@@H](NC(=O)c1ccccc1Cl)C(C)C	none
CCOc1ccc(CCNC(=O)CSCC(=O)Nc2ccc(OC)cc2)cc1OCC	none (no result: CtBP-E1A inh)
COc1cccc(/C=C/c2nc(C#N)c(NCCc3ccc(OC)c(OC)c3)o2)c1	none (no result: CtBP-E1A inh, Six1-Eya2 blk)
COc1ccc(C2C3=C(Nc4ncnn42)c2ccccc2CCC3)cc1 (centres undefined)	G9a inh inconclusive
Cc1c(-c2ccccc2)nc2ccccc2c1C(=O)Oc1ccc([N+](=O)[O-])cc1	none
Oc1ccc2nnc3c(Br)cnn3c2c1	G9a inh inconclusive (no result: CtBP-E1A inh)
C[N+]1(CC(=O)OC2CCCCCCCCCCC2)CCCC1	G9a inh inconclusive, JMJD2A Tudor inh inconclusive
Oc1ccc(F)c2cccnc12	JMJD2A Tudor inh 10µM, Six1-Eya2 blk -81, BAZ2B inh 16µM
COC(=O)c1ccc2c(c1)C(C)(C)C(/C=C/c1ccc(O)cc1)=[N+]2C	G9a inh 7.1µM, JMJD2A Tudor inh 50µM, BAZ2B inh 28µM, HP1b chromo inh inconclusive
CC(=NNC(=S)N1CCC1)c1ccccn1	JMJD2A Tudor inh 20µM, CtBP-E1A inh -95, Six1-Eya2 blk -91 (no result: G9a inh, BAZ2B inh)
O=C(Cc1ccc(Br)cc1)Nc1ncc([N+](=O)[O-])s1	G9a inh 28.2µM, BAZ2B inh 50.1µM (no result: CtBP-E1A inh)
CCC(C)Nc1nc(N)c([N+](=O)[O-])c(N2CCCCCC2)n1 (centres undefined)	JMJD2A Tudor inh inconclusive, BAZ2B inh 50µM
O=C(CCCc1c[nH]c2ccccc12)Nc1ncccc1O	BAZ2B inh 56µM
CC(C)(C)CC(=O)NCC(c1ccc2c(c1)OCO2)N1CCOCC1 (centres undefined)	none (no result: CtBP-E1A inh, Six1-Eya2 blk)
